Assay outcomes: PubChem BioAssay, National Center for Advancing Translational Sciences (NCATS)
This is a sample that favours compounds with a hit; in the whole collection about 21% have one here.
Shiga inhibitor: blocks Shiga toxin action in Vero cells; Vero cells, Shiga toxin protein synthesis inhibition reporter; inhibition, % at 38.7 µM; 290,000 tested, 9.2% active; AID 2315; in the data active = inhibition mostly above about 28%, no sharp cut-off; inactive = mostly below about 43%; note: 0% is about no effect
NS1 function inh: inhibitors of influenza NS1 protein function. Potency, µM (top dose mostly 46.1 µM), without a hit: top-dose activity, positive = more growth. 270,000 tested, 0.4% active; calls by dose curve; note: potency is the fitted concentration of half-maximal effect; actives are rising curves; nearly all actives have a fitted effect of over 50% in size
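OD600 was taken as the measure of yeast growth restored by compound in an NS1-expressing S. cerevisiae strain. Cells had been washed out of glucose medium and diluted 1:100 into galactose -URA medium, pH 6.0.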
Pf growth 96h: P. falciparum growth inhibition at 96 hours | P. falciparum luciferase reporter growth, 96 h | Potency, µM (doses to about 28.7 µM), inactives show at the highest dose activity change, negative = inhibition, most hits filed as inhibitors | 320,000 tested, 6.9% active; note: potency is the fitted concentration of half-maximal effect; % is set by controls: 0 for no effect and ±100 for the full control effect
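Delayed-death screen, second-generation endpoint: infected erythrocytes, 2% hematocrit, 0.05% parasitemia final; 96 hours at 37 C, 5% CO2; luciferase detection reagent; luminescence decrease equals reduced growth.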
CHX counter: counter-screen for Shiga toxin inhibitors: cycloheximide protein synthesis inhibition; cell reporter, cycloheximide protein synthesis inhibition counterscreen; max response, %; 300,000 tested, 12% active; AID 2314; in the data active = max response mostly above about 13%, no sharp cut-off; inactive = mostly below about 14%; note: read at 38.3 µM for the half of the compounds with a filed dose; 0% is about no effect
Pf growth 48h: P. falciparum growth inhibition at 48 hours (one generation); AID 504832; 310,000 tested, 5.9% active; Potency, µM (doses to about 28.7 µM), inactives show at the top dose activity change, negative = inhibition, hits mostly inhibitors; P. falciparum luciferase growth in erythrocytes, 48 h; note: potency is the fitted concentration of half-maximal effect; % is set by controls: 0 for no effect and ±100 for the full control effect
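Here the parasites carry a stable luciferase gene and grow inside erythrocytes in Albumax-based RPMI medium with compound for one erythrocytic cycle. Activity is scored as loss of luminescent signal.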
Starred values were filed as active, the others as inactive; ? = inconclusive; . = no result given. Unless noted, calls come from the whole dose curve; as a rule, active = well fitted inhibition curve with a large enough effect; inconclusive = small, poorly fitted or top-dose-only effect, or another doubt; inactive = no such curve, though single readings can be large or run the other way.

SMILES	Shiga inhibitor	NS1 function inh	Pf growth 96h	CHX counter	Pf growth 48h
O=C(CCNS(=O)(=O)c1cccc2nsnc12)N1CCc2ccccc21	32.6	-0.6%	0.0%	-2.0	.
O=C(CC(Cc1ccccc1)C(=O)O)Nc1ccc(Cl)c(Cl)c1 (configuration not stated)	27.4	3.6%	?	-2.3	19.2%
COc1cc(NC(=O)C2CCCO2)c(OC)cc1Cl (configuration not stated)	-6.3	-7.6%	-21.1%	-3.5	1.4%
COc1cccc(OCCNC(=O)c2cc(OC)c(OC)c(OC)c2)c1	-4.4	-1.5%	9.8%	-1.8	-4.5%
COc1ccc2c(c1)S/C(=C\C(=O)c1ccncc1)N2C	109.8*	-137.2%	23.2%	46.7*	80.0%
CCOc1ccc(CNc2ccc(N3CCCC3)cc2)cc1	32.7	-9.8%	-28.5%	16.6*	1.85µM*
COc1ccc(N=CC2=C(O)CCCC2=O)cc1	76.4*	-5.0%	5.6%	37.2*	-5.1%
CCCCC(=O)Nc1ccc(C(=O)Nc2ccc(S(=O)(=O)Nc3nccc(C)n3)cc2)cc1	-1.8	5.7%	11.5%	1.2	1.3%
CC1=C(C(N)=O)C(c2ccccn2)n2nc(-c3ccccc3Cl)nc2N1 (configuration not stated)	-1.3	1.7%	10.4µM*	9.6	3.7%
CCc1cc(-c2[nH]ncc2-c2ccc3c(c2)OCO3)c(O)cc1O	-15.1	-55.7%	?	-4.6	?
CCOc1cc(C(=O)Nc2ccc(S(=O)(=O)Nc3cc(C)on3)cc2)cc(OCC)c1OCC	-13.6	-12.7%	10.4µM*	-3.3	?
CCN(CC)CCNC(=O)c1ccc(NC(=O)c2ccc(Cl)c(S(=O)(=O)N3CCCCCC3)c2)cc1	13.9	4.5%	-57.6%	1.3	1.65µM*
COC(=O)C1CCN(C(=O)/C=C/c2ccc3c(c2)OCO3)CC1	.	-1.2%	?	15.2*	186.9%
CCn1cc(/C=N\NC(=O)c2c[nH]c3ccccc23)c(C)n1	73.8*	15.8%	-17.9%	42.4	14.4%
C/C(CC(=O)Nc1ccccn1)=N\NC(=O)c1ccc([N+](=O)[O-])cc1Cl	8.0	-28.8%	?	-2.6	-0.8%
C=CCOc1ccc(C(=O)n2cc(C(=O)OC)c3ccccc32)cc1	5.4	10.5%	?	14.4	22.4%
Cc1ccccc1/C=C/c1nc2ccccc2c(=O)[nH]1	84.2*	-1.1%	97.2%	44.7*	253.3%
CC(=O)c1cccc(Nc2nc(=O)c3cccnc3s2)c1	6.3	-2.1%	-5.1%	5.5	.
CN(Cc1nccs1)C(=O)C1CCC(=O)N(Cc2ccccc2F)C1 (configuration not stated)	-12.2	0.6%	?	9.7	7.6%
CCN(C(=O)c1ccc(N2CC3CC(C2)c2cccc(=O)n2C3)c(NC(=O)c2ccncc2)c1)c1cccc(C)c1 (configuration not stated)	-8.1	6.3%	-0.4%	-2.0	?
NC(=O)c1ccccc1NS(=O)(=O)c1ccc(F)cc1	-21.2	7.4%	-16.7%	1.1	25.6%
O=C(N/N=C/c1ccc(O)c([N+](=O)[O-])c1)c1ccncc1	-11.3	4.9%	1.9%	0.6	18.7%
COc1ccc(-c2nnn(CC(=O)N(CCCN3CCOCC3)C(C(=O)NC3CCCC3)c3ccco3)n2)cc1 (configuration not stated)	-2.0	0.8%	-13.6%	-3.5	?
CN(C)c1ccc(C(=O)Nc2nc3c(s2)CCCC3)cc1	21.0*	-31.3%	-93.2%	44.8*	-38.9%
CC1CC(c2ccccc2)n2nc(NC(=O)c3ccco3)nc2N1 (configuration not stated)	-8.3	?	8.28µM*	-7.9	11.8%
SMILES	Shiga inhibitor	NS1 function inh	Pf growth 96h	CHX counter	Pf growth 48h
O=C(NC(=S)Nc1ccc(S(=O)(=O)N2CCCC2)cc1)C1CC1	1.3	-6.7%	0.5%	-1.9	?
COc1ccc(NC(=O)CN2CCN(S(=O)(=O)c3cccs3)CC2)cc1Cl	.	.	11.7µM*	.	?
COCCNC(=O)c1cc2sccc2n1C	-2.0	5.4%	13.2%	-0.2	15.5%
Cc1ccc(NC(=O)c2cncc(Br)c2)c([N+](=O)[O-])c1	77.4*	2.1%	?	11.3*	59.5%
COc1ccc(-n2cc(CNCCc3ncc(C)[nH]3)c(-c3ccccc3Cl)n2)cc1	31.3	7.4%	?	-0.9	-11.6%
Cc1[nH]c2ccccc2c1/C=C/c1cc[n+](C)cc1	-12.6	-1.5%	0.147µM*	-1.1	0.415µM*
CCOc1ccc(CN2CCN(S(=O)(=O)c3ccc(NC(C)=O)cc3)CC2)cc1OC	-20.7	-10.3%	-17.1%	-2.8	?
CC1CC(=S)Nc2ccccc2N1C(=O)Nc1ccccc1 (configuration not stated)	15.4	-6.1%	?	9.1	3.29µM*
